This is part of a sample that, as a whole, favours compounds with a hit. Of some 83,000 tested, about 20% had one in any assay.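 Percent growth is the endpoint: 0 to 100 indicates growth inhibition (40 means 60% inhibition), 0 means no net growth, and negative values indicate cell death.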 Unmarked numbers belong to inactive results. Active and inactive are the calls of the source. The calls were made as follows: active = growth percent below 10; inactive = the rest.

Common to all, as to experiment: NCI-60 one-dose screen, 48 h (100 = growth as untreated, 0 = no growth, -100 = all killed)
Common to all, as to conditions: 10 µM unless noted

Assay [1] relates to SK-MEL-2 melanoma.
Assay [2] deals with EKVX NSCLC.
Assay [3] concerns SN12C renal.
Assay [4] has as its system UO-31 renal.
The test system of assay [5] is TK-10 renal.
Assay [6] relates to ACHN renal.
In assay [7] the test system is CAKI-1 renal.
Assay [8] concerns A498 renal.
The subject of assay [9] is CCRF-CEM leukemia.
Assay [10] has as its system MOLT-4 leukemia.
The subject of assay [11] is OVCAR-8 ovarian.
In assay [12] the test system is OVCAR-5 ovarian.
Assay [13] deals with OVCAR-4 ovarian.
The subject of assay [14] is SK-OV-3 ovarian.
In assay [15] the test system is IGROV1 ovarian.
The test system of assay [16] is HS 578T breast.
Assay [17] has as its system NCI/ADR-RES ovarian.
Assay [18] relates to OVCAR-3 ovarian.
Assay [19] concerns SR leukemia.
Assay [20] concerns RPMI-8226 leukemia.

`Fc1cnc(NC2CC2)nc1-c1cnc2ccc(N3CCOCC3)cn12`: the growth in assay [1] is -34.1% (active); in assay [2], -19.5% (active); in [3] it was 8.74% (active); in assay [4], 7.85% (active); in [5] it was 6.32% (active); in assay [6], 3.03% (active). Moreover, the growth in assay [7] was 4.17% (active); in assay [8], -29.5% (active); in assay [9] it was 6.3% (active); in assay [10], 2.32% (active); in assay [11], 9.65% (active); in assay [12], -4.33% (active). For the same molecule, the growth was -1.69% (active) in [13]; 20.6% in [14]; 4.44% (active) in assay [15]; -7.95% (active) in assay [16]; 7.33% (active) in assay [17].
Consider `COc1ccc(-c2nc(SCCC(C)C)nc(N/N=C\c3ccccc3O)c2C#N)cc1`, for which the growth was 103% in [1]; 101% in assay [2]; 81.2% in assay [3]; 86.7% in assay [4]; 101% in assay [5]; 73.5% in assay [6]. In addition, the growth in assay [7] is 73.9%; in assay [8] it was 95.8%; in [9], 66.3%; in assay [10], 90.2%; in [11] it was 75.4%; in [13], 4.04% (active). For the same molecule, the growth is 87.6% in assay [14]; 86.7% in assay [15]; 78.8% in assay [18]; 63.2% in assay [16]; 84.2% in [17].
As for `O=C(/C=C/c1ccc(Cl)nc1)c1ccc(Cl)cc1Cl`, the growth in [1] was 106%; in [2] it was 97.5%; in assay [3], 106%; in assay [4] it was 89.3%; in [5] it was 100%; in assay [6], 93.1%. For the same molecule, the growth in assay [7] is 71.2%; in [8] it was 88.8%; in assay [9], 7% (active); in assay [10], 15.9%; in [11] it was 95.6%; in assay [12], 91.4%. Besides, the growth was 87.3% in assay [13]; 106% in assay [14]; 96.9% in assay [15]; 78.5% in assay [18]; 110% in [16]; 102% in assay [17].
Take `O=C(Cc1ccc(F)c(F)c1)Nc1cc(C2(C(F)(F)F)CC2)nn1Cc1ccccc1`: the growth in assay [1] was -32.9% (active); in [2] it was 6.62% (active); in [3] it was 6.15% (active); in [4], -3.87% (active); in assay [5], 3.48% (active); in assay [6], -13.2% (active). The growth in assay [7] is -18.4% (active); in assay [8] it was -34% (active); in assay [9], 20.1%; in [10] it was 8.42% (active); in [11], 6.55% (active); in [12], 2.55% (active). Moreover, the growth in assay [13] was 10.2%; in assay [14] it was -24.7% (active); in [15], 30.3%; in [18], 7.3% (active); in [16], -2.64% (active); in assay [17] it was 4.36% (active).
With `COc1cc(C(=O)/C=C/c2c(-c3ccc(F)cc3)nc3sc(C)cn23)cc(OC)c1OC`, the growth in [1] is 144%; in assay [2], 17.4%; in [3], 56.3%; in assay [4] it was 58%; in [5], 52.2%; in assay [6], 46.5%. Also, the growth is 32.8% in assay [7]; -1.47% (active) in assay [8]; 14.8% in assay [9]; -38.8% (active) in assay [10]; 22.5% in [11]; 143% in [12]. In addition, the growth in assay [13] was 24.4%; in [14], 64.4%; in [15], 84.9%; in assay [18] it was 16.5%; in assay [16], 25.4%; in assay [17] it was 2.75% (active).
As for `CC(=O)C(C)Cc1cc2c(cc1C)C(C)(C)CCC2(C)C` (centres undefined), the growth in [1] is 94.8%; in assay [2], 94.4%; in assay [3] it was 103%; in assay [4] it was 101%; in assay [5] it was 100%; in assay [6], 104%. The growth in assay [7] is 97.6%; in assay [8], 108%; in assay [9] it was 121%; in assay [19], 131%; in [20], 100%; in assay [11], 101%. The growth is 98.6% in assay [12]; 104% in assay [13]; 85.7% in assay [14]; 114% in assay [15]; 108% in assay [18]; 102% in assay [16]. Also, in assay [17], the growth is 98.8%.
As to `O=c1ssc(Cl)c1-c1ccccc1`, the growth in assay [1] was 155%; in [2], 94.9%; in [3], 93.9%; in assay [4], 74.6%; in assay [5], 126%; in [6] it was 104%. In addition, the growth is 90.5% in assay [7]; 108% in assay [8]; 98.1% in [9]; 124% in [19]; 111% in [20]; 89.4% in assay [11]. Moreover, the growth is 88.7% in assay [12]; 98.4% in [13]; 118% in assay [14]; 83.7% in [15]; 126% in [18]; 104% in assay [16]. Besides, the growth in assay [17] was 95.9%.
As for `Cc1cc(NCc2cc(Nc3ccnc4cc(Cl)ccc34)ccc2F)nc(N2CCSCC2)n1`, the growth in assay [1] was 47.6%; in [2], 58.7%; in assay [3], 34.9%; in assay [4], -10.2% (active); in assay [5], -58.3% (active); in assay [6], -81.4% (active). Also, the growth was 60.9% in [7]; 45% in [8]; -10.4% (active) in assay [9]; -11.7% (active) in assay [19]; -9.52% (active) in assay [20]; 19.2% in assay [11]. For the same molecule, the growth in assay [12] is 78.7%; in assay [13] it was 14.4%; in assay [14], 10.3%; in assay [15], 40.6%; in assay [18], -32.6% (active); in [16] it was -1.47% (active). Besides, the growth in assay [17] is 15.7%.
For the molecule `Clc1cc(Cl)cc(Nc2ccc3cc(OCCCN4CCOCC4)ccc3n2)c1`, the growth is 63.9% in assay [1]; 69.3% in assay [2]; 60.1% in assay [3]; 26.5% in assay [4]; 47% in [5]; 42% in [6]. In addition, the growth in assay [7] was 75.3%; in assay [8], 51%; in assay [9], 12.9%; in [19] it was 1.31% (active); in assay [20], -2.42% (active); in assay [11] it was 44.4%. Also, the growth in assay [12] was 65.7%; in assay [13], 46.8%; in assay [14] it was 67.4%; in assay [15], 58%; in assay [18], 60%; in assay [16], 25%. Also, in [17], the growth is 51%.

Source of the values: PubChem BioAssay (NCI).
